Experimental data as given in PubChem BioAssay AID1159580 (chemical genetic matrix, 2015).
Several values for one entry are separate records, joined by “and”; a condition that tells them apart may be missing. Equal entries are not always repeated. The campaign covered roughly 5,500 compounds. About 2,000 (36%) were called active. Roughly 18% stayed inconclusive and do not appear here. No stated cut-off is given here; in the data, active means normalized growth mostly below about 0.91 (no sharp cut-off); inconclusive means no clear call, values can overlap the other calls; inactive means mostly above about 0.92. The list shows a part of the results.

Assay: chemical genetic growth profiling, strain panel (AID 1159580);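 further: tested at 20 µM; growth read once vehicle control cultures reached saturation at 30 °C; 1 = growth at the plate median or of vehicle wells; lower values mean less growth of the strain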
Conditions: S. cerevisiae deletion strains, growth OD

Measured: normalized growth

CC(CN(C)C)CN1c2ccccc2Sc2ccccc21 (configuration not stated)
active: locus YBR021W, strain FUR4, active compounds read low 0.818 | locus YDR137W, strain rgp1, active compounds read low 1.22 [resistant]
inactive: locus YAL013W, strain DEP1, active compounds read low 0.993 | locus YAL021C, strain ccr4, active compounds read low 0.99 | locus YAL026C, strain drs2, active compounds read low 0.951 | locus YAL030W, strain snc1, active compounds read low 1.02 | locus YBL061C, strain skt5, active compounds read low 1.02 | locus YBR009C, strain hhf1, active compounds read low 1.02 | locus YBR023C, strain chs3, active compounds read low 1.02 | locus YBR171W, strain sec66, active compounds read low 1.04 | locus YBR229C, strain ROT2, active compounds read low 0.992 | locus YBR231C, strain swc5, active compounds read low 1.03 | locus YBR279W, strain paf1, active compounds read low 1.02 | locus YCL011C, strain gbp2, active compounds read low 1.02 | locus YCL016C, strain dcc1, active compounds read low 1.01 | locus YCL029C, strain bik1, active compounds read low 0.989 | locus YCL061C, strain MRC1, active compounds read low 1.02 | locus YCL069W, strain vba3, active compounds read low 1.02 | locus YCR088W, strain abp1, active compounds read low 1.02 | locus YDL005C, strain med2, active compounds read low 1.02 | locus YDL035C, strain GPR1, active compounds read low 0.985 | locus YDL040C, strain nat1, active compounds read low 1.01 | locus YDL074C, strain BRE1, active compounds read low 0.933 | locus YDL101C, strain DUN1, active compounds read low 0.985 | locus YDL134C, strain PPH21, active compounds read low 0.979 | locus YDL185W, strain tfp1, active compounds read low 0.974 | locus YDL192W, strain arf1, active compounds read low 0.998 | locus YDR001C, strain nth1, active compounds read low 1.01 | locus YDR069C, strain doa4, active compounds read low 1.01 | locus YDR101C, strain arx1, active compounds read low 0.988 | locus YDR150W, strain NUM1, active compounds read low 1.01 | locus YDR159W, strain sac3, active compounds read low 1.03 | locus YDR162C, strain NBP2, active compounds read low 0.991 | locus YDR195W, strain ref2 1.13 | locus YDR297W, strain sur2, active compounds read low 1.01 | locus YDR318W, strain mcm21, active compounds read low 0.974 | locus YDR334W, strain swr1, active compounds read low 1.02 | locus YDR335W, strain msn5, active compounds read low 1.02 | locus YDR388W, active compounds read low 0.966 | locus YDR392W, strain spt3, active compounds read low 1.07 | locus YDR502C, strain sam2, active compounds read low 0.99 | locus YEL003W, strain gim4, active compounds read low 0.988 | locus YEL037C, strain rad23, active compounds read low 1.01 | locus YEL061C, strain CIN8 (second series), active compounds read low 1.02 | locus YEL061C, strain CIN8, active compounds read low 0.994 | locus YER015W, strain faa2, active compounds read low 1.03 | locus YER016W, strain bim1, active compounds read low 1.02 | locus YER110C, active compounds read low 0.999 | locus YER111C, strain swi4, active compounds read low 1.03 | locus YER155C, strain BEM2 (second series), active compounds read low 1.04 | locus YER155C, strain BEM2, active compounds read low 0.99 | locus YER167W, strain BCK2, active compounds read low 0.997 | locus YFR010W, strain ubp6, active compounds read low 0.985 | locus YGL078C, strain dbp3, active compounds read low 0.986 | locus YGL086W, strain mad1, active compounds read low 0.991 | locus YGL167C, strain pmr1, active compounds read low 1.03 | locus YGL173C, strain kem1, active compounds read low 1.03 | locus YGL227W, strain vid30, active compounds read low 1.02 | locus YGL240W, strain doc1, active compounds read low 1.03 | locus YGL248W, strain PDE1, active compounds read low 0.995 | locus YGL253W, strain hxk2, active compounds read low 1.02 | locus YGR078C, strain PAC10, active compounds read low 0.958 | locus YGR135W, strain pre9, active compounds read low 0.944 | locus YGR229C, strain SMI1, active compounds read low 0.911 | locus YGR252W, strain gcn5, active compounds read low 0.917 | locus YHR013C, strain ard1, active compounds read low 1.04 | locus YHR027C, strain rpn1, active compounds read low 1.05 | locus YHR030C, strain SLT2, active compounds read low 0.983 and 1 | locus YHR079C, strain IRE1 (second series), active compounds read low 0.985 | locus YHR079C, strain IRE1, active compounds read low 0.993 | locus YHR094C, strain hxt1, active compounds read low 0.993 | locus YHR129C, strain ARP1, active compounds read low 0.989 | locus YHR142W, strain chs7, active compounds read low 1.01 | locus YHR200W, strain rpn10, active compounds read low 0.988 | locus YIL066C, strain RNR3, active compounds read low 0.972 | locus YIL073C, strain SPO22, active compounds read low 0.991 | locus YIL125W, strain kgd1, active compounds read low 0.996 | locus YIR030C, strain dcg1, active compounds read low 0.989 | locus YJL092W, strain hpr5, active compounds read low 1.01 | locus YJL095W, strain BCK1 (second series), active compounds read low 1.01 | locus YJL095W, strain BCK1, active compounds read low 0.861 and 1 | locus YJL115W, strain asf1, active compounds read low 1.01 | locus YJL129C, strain trk1, active compounds read low 1.11 | locus YJL134W, strain LCB3, active compounds read low 0.992 | locus YJL154C, strain vps35, active compounds read low 1.02 | locus YJL164C, strain tpk1, active compounds read low 1.02 | locus YJL166W, strain qcr8, active compounds read low 1.02 | locus YJL168C, strain set2, active compounds read low 0.993 | locus YJL187C, strain SWE1 (second series), active compounds read low 0.957 | locus YJL187C, strain SWE1, active compounds read low 1.01 | locus YJR043C, strain POL32, active compounds read low 1.02 | locus YJR066W, strain TOR1, active compounds read low 0.937
